# In PubChem BioAssay (NCATS):
# Unmarked numbers belong to inactive results. Unless noted, the call rests on the fitted dose curve; in most records, active means well fitted curve in the direction sought with a large enough effect; inconclusive means small, poorly fitted or top-dose-only effect, or another doubt; inactive means no such curve, though single readings can be large or run the other way.
# Target: Pyruvate kinase PKM (Homo sapiens) (UniProt P14618)
# Assay: qHTS Assay for Activators of Human Muscle Pyruvate Kinase (AID 954; active means well fitted curve in the direction sought with a large enough effect, not every such curve was filed as active;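 further: 0% = uninhibited enzyme and -100% = no enzyme or full thiadiazolimine inhibition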)
# Conditions: purified human muscle pyruvate kinase, luciferase-coupled luminescence, 1 h; series mostly up to 57.5 µM; activity change, negative = inhibition: at the top concentration
# Summary of the method: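 Luminescence from a luciferase ATP-detection/stop reagent reported PKM2 activity. Reactions contained 0.1 nM purified human enzyme, 0.5 mM PEP, 0.1 mM ADP and 7 mM MgCl2 at pH 7.2, run 1 h at RT.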
# Chain of Pyruvate kinase PKM (Homo sapiens) (P14618 whole entry, looked up): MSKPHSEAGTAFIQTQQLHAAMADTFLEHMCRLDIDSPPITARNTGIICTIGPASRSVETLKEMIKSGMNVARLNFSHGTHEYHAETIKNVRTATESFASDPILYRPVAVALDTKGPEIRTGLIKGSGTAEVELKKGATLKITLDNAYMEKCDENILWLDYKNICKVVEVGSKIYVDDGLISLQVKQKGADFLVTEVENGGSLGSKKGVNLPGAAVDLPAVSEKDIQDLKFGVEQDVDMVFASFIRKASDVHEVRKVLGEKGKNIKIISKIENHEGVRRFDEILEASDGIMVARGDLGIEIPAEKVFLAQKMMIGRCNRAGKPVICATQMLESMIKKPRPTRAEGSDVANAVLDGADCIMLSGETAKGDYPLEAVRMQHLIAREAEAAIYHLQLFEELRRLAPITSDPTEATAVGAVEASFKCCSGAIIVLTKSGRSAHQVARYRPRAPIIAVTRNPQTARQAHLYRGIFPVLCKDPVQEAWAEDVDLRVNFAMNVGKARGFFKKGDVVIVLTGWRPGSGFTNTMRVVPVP
row,Structure (SMILES),"activity change, negative = inhibition [%]"
1,NCCc1c[nH]c2ccc(C(N)=O)cc12,-30.2
2,C[N+]1(C)[C@@H]2CC[C@H]1CC(OC(=O)c1c[nH]c3ccccc13)C2 (some centres undefined),20.9
3,Nc1ccc(CCN2CCN(c3cccc(C(F)(F)F)c3)CC2)cc1,-6.06
4,c1ccc2cc(CC3=NCCN3)ccc2c1,7.26

# Target: Alpha-galactosidase (Coffea arabica) (UniProt Q42656)
# Sequence (Q42656 whole entry, looked up): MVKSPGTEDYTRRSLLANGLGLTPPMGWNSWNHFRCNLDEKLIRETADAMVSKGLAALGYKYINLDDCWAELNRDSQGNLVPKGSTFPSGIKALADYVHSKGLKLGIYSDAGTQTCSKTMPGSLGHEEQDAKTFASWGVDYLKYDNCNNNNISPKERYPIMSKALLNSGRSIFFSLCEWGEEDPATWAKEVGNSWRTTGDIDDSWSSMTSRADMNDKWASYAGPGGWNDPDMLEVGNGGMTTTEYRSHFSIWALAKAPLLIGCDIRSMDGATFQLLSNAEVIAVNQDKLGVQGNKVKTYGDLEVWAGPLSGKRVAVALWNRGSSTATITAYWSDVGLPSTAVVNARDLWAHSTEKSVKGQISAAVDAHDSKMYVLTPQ
# Assay: Counterscreen for Glucocerebrosidase Inhibitors: qHTS Assay for Coffee Bean alpha-Galactosidase at pH 4.5 (AID 957);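 further: plate controls were enzyme alone for no effect and no enzyme for full effect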
# Conditions: purified coffee bean alpha-galactosidase, fluorogenic substrate; series mostly up to 76.9 µM; activity change, negative = inhibition: at the top concentration
# Summary of the method: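 AC50 values derive from Hill-equation modeling of concentration-response data, normalized to no-enzyme and full-activity controls. The pH 4.5 citrate assay used 2 nM coffee bean enzyme and 80 uM fluorogenic substrate for 20 min.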
row,Structure (SMILES),"activity change, negative = inhibition [%]"
1,C[C@@H]1[C@@H]2Cc3ccc(O)cc3[C@@]1(C)CCN2CC1CC1,-1.06
2,C[N+](C)(C)CC#CCN1CCCC1=O,-2.53
3,NC(N)=NOCC[C@H](N)C(=O)O,0.471
4,CCCn1c(C)c(C(=O)c2ccc3ccccc3c2)c2ccccc21,-11.2
5,N[C@@H](Cn1oc(=O)[nH]c1=O)C(=O)O,0.303
6,COc1ccc2[nH]c3c(c2c1)CCNC3,-7.17
7,CCCN(CCC)CCc1ccc(O)c(O)c1,2.58
8,CCCN(CCC)CCc1c[nH]c2ccc(C(N)=O)cc12,1.63
9,CC(C)(C)c1cc(C=C(C#N)C#N)cc(C(C)(C)C)c1O,-5.08
10,Cc1[nH]c2ccc(O)cc2c1CCN,-3.33
11,CCCN1CCc2cc(O)cc3c2[C@H]1Cc1ccc(O)c(O)c1-3,-0.806
12,N#CCCN,1.4
13,Clc1ccc(N2C[C@H]3CC[C@@H](C2)N3)nn1,0.0522
14,C[N+](C)(C)CC#CCOC(=O)Nc1cccc(Cl)c1,2.51
15,CC(C)NP(=O)(NC(C)C)OP(=O)(NC(C)C)NC(C)C,0.197
16,CC(=O)NBr,-0.542
17,Clc1cc(I)cc(Cl)c1NC1=NCCN1,0.0261
18,C[N+]1(C)CCN(c2ccccc2)CC1,-0.059
19,CNC(=O)OCC[N+](C)(C)C,-2.5
20,O=[N+]([O-])c1cc(O)c(O)c([N+](=O)[O-])c1,-4.66
